# Results reported in PubChem BioAssay (NCI).
# Values joined by “and” are separate entries in the source; they are usually repeats but may differ in a detail not shown here. Equal values may be shown once. This is part of a sample that, as a whole, favours compounds with a hit. Of some 83,000 tested, about 20% had one in any assay.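 Treatment: one concentration, 48 hours, 96-well format. Scoring: percent growth, with anything below 10 considered active.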 A number with no mark means an inactive call. Active and inactive are the calls of the source.
# Key:
# Assay in all cases: NCI-60 one-dose screen, 48 h (100 = growth as untreated, 0 = no growth, -100 = all killed)
# Details in all cases: 10 µM unless noted
# [1] = tested on: NCI-H23 lung
# [2] = tested on: NCI-H226 lung
# [3] = tested on: HOP-62 NSCLC
# [4] = tested on: NCI-H460 lung
# [5] = tested on: HOP-92 NSCLC
# [6] = tested on: NCI-H522 lung
# [7] = tested on: A549/ATCC NSCLC
# [8] = tested on: 786-0 renal
# [9] = tested on: COLO 205 colon
# [10] = tested on: DU-145 prostate
# [11] = tested on: K-562 leukemia
# [12] = tested on: MALME-3M melanoma
# [13] = tested on: MDA-MB-231 breast
# [14] = tested on: RXF 393 renal
# [15] = tested on: SF-268 CNS
# [16] = tested on: SF-295 CNS
# [17] = tested on: SF-539 CNS
# [18] = tested on: UACC-257 melanoma
# [19] = tested on: M14 melanoma
# [20] = tested on: NCI-H322M lung
Compound,growth [1],growth [2],growth [3],growth [4],growth [5],growth [6],growth [7],growth [8],growth [9],growth [10],growth [11],growth [12],growth [13],growth [14],growth [15],growth [16],growth [17],growth [18],growth [19],growth [20] [%]
O=C(N/N=C/c1ccccc1)N/N=C/c1ccccc1,118% and 101%,106% and 78.9%,104% and 117%,118% and 95.1%,100% and 90.3%,99.5% and 106%,102% and 104%,118% and 116%,109% and 129%,131% and 109%,95%,94.4% and 107%,106%,107% and 98.5%,112% and 100%,92.4% and 105%,100% and 98.3%,90.3% and 106%,123% and 115%,
N#C/C(=C1C=C/C(=N/O)C(Br)=C/1)c1ccccc1,78.3%,32%,16.3%,8.25% (active),-6.62% (active),-43.3% (active),27.6%,20%,,-13.1% (active),9.55% (active),67.4%,28.1%,17%,18.8%,-8.83% (active),-26% (active),44.1%,,
CC(O)Cn1cnc2c1c(=O)n(C)c(=O)n2C (stereo not drawn),96.7%,102%,102%,118%,,,99.6%,102%,,,,110%,95.5%,99.3%,103%,109%,93.7%,106%,104%,
O=C(O)c1cc(C(=O)O)cc([N+](=O)[O-])c1,,102%,,110%,111%,94.3%,106%,101%,,116%,,95.2%,105%,123%,111%,93.4%,100%,103%,99.8%,105
CN1C(=O)C(N=Nc2ccc([N+](=O)[O-])cc2)SC1=S (stereo not drawn),64.1% and 43.7%,80.9% and 70.3%,41.1% and 53.7%,,61.2% and 62.9%,52.9% and 68.1%,71% and 76.3%,70.2% and 75.1%,67% and 74.4%,90.7% and 89.2%,43.1%,80.1% and 99.9%,76.7% and 87%,80% and 94.2%,65.2% and 67.6%,185% and 46.3%,67.2% and 68.2%,76.3% and 84.2%,59.6% and 59.5%,
O=C=NC(c1ccccc1)(c1ccccc1)c1ccccc1,,111%,143%,111%,110%,90.2%,,95%,101%,106%,,95.2%,97.5%,129%,104%,98%,110%,107%,,104
N=C1N=C(N)CS1,,96.9%,107%,103%,99.5%,103%,96.6%,103%,113%,115%,105%,114%,115%,99.4%,107%,96.5%,110%,106%,,
CC1(C)C2CCC1(CS(=O)(=O)O)C(=O)C2 (stereo not drawn),,,101%,,,,,,,,,,,,,,,,,
C1CCCCNCCC1,,99.2%,116%,118%,88.3%,115%,105%,109%,,118%,104%,106%,101%,103%,109%,104%,113%,100%,105%,111
CC(/C=N/N1C(=O)c2ccccc2C1=O)c1ccccc1 (stereo not drawn),108%,90.6%,112%,108%,,104%,88.3%,102%,,115%,106%,101%,108%,101%,117%,90.9%,106%,90.5%,108%,
CCCCOc1cc(C(=O)NCCN(CC)CC)c2ccccc2n1,88.7% and 106%,94.5% and 105%,99.4% and 102%,110% and 103%,45.8% and 51.7%,103%,,90.6% and 99.9%,89.6% and 93.1%,109% and 106%,92.4% and 104%,93% and 106%,86.5% and 96.9%,80.7% and 94%,103% and 101%,92.5% and 97.5%,95.2% and 106%,62.2%,93.8% and 105%,
CC(=O)C(/C=N/C(N)=O)=C(/C)O,,111%,,,119%,99.6%,99.6%,104%,120%,118%,,106%,96.5%,114%,109%,101%,103%,97.3%,108%,
O=Nc1ccc(O)cc1,78.9% and 94.9%,95.5% and 109%,101% and 97.3%,109% and 96.9%,90.4% and 101%,87.8% and 78.5%,,98.2% and 110%,104% and 111%,97.1% and 114%,109% and 98.1%,107% and 135%,84.9% and 68.5%,99.3% and 112%,88.7% and 93.4%,99.5% and 105%,90.2% and 91.5%,108% and 96.8%,,
